The nature of assay [1]: qHTS assay to identify small molecule agonists of the estrogen receptor alpha (ER-alpha) signaling pathway in the presence of an antagonist - cell viability counter screen (AID 1259386).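 Also: cells exposed to compounds for 22 h at 37 °C before the viability read; nearly all actives have a fitted effect of over 30% in size.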 Also: potency is read from the fitted curve at half-maximal effect. A digest of the protocol:
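VM7Luc4E2 cells (endogenous full-length ER-alpha, 4×ERE-luciferase) were held 5 days in phenol red-free medium with 10% charcoal-stripped FBS, plated, then given 10.0nM ICI-182,780 and compounds at 15 concentrations for 22hr at 37C; viability read by CellTiter-Fluor fluorescence.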

In assay [2] the target is Progesterone receptor (Homo sapiens) (UniProt P06401). Nature of the assay: qHTS assay to identify small molecule agonists of the progesterone receptor (PR) signaling pathway (AID 1346784; calls by dose curve; also: nearly all actives have a fitted effect of over 30% in size). The method, boiled down: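 PR-UAS-bla HEK 293T cells (beta-lactamase reporter under UAS) in 2% charcoal-stripped FBS, dosed with 23 nL compound after 6 hr, incubated 16hr at 37C. LiveBLAzer B/G FRET substrate added, fluorescence read after 2 hours.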

For assay [3] the target is unchanged. Put plainly: qHTS assay to identify small molecule antagonists of the progesterone receptor (PR) signaling pathway (AID 1346795; active = well fitted inhibition curve with a large enough effect in the signal ratio in the repeat runs, not every such curve was filed as active; the % refers to the signal ratio; also: potency is read from the fitted curve at half-maximal effect). The method, boiled down:
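PR-UAS-bla HEK293T cells with beta-lactamase reporter under UAS control, in 2% charcoal-stripped FBS, treated with compounds plus 1 nM promegestone (R5020, final) for 16 hr at 37C. Read-out: FRET beta-lactamase substrate fluorescence after 2 hr at room temperature.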
(In qHTS, concentration-response curves come from the screen itself.)

The nature of assay [4]: qHTS assay to identify small molecule antagonists of the progesterone receptor (PR) signaling pathway - cell viability counter screen (AID 1346798). Also: nearly all actives have a fitted effect of over 50% in size. Also: potency is read from the fitted curve at half-maximal effect. The method, boiled down: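 PR-UAS-bla HEK293T cells, 3,000/well in 2% charcoal-stripped FBS medium, dosed with compounds plus R5020 agonist and incubated 16 h at 37C. Viability then measured in the same wells by CellTiter-Glo luminescence after 30 min at RT.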

The nature of assay [5]: qHTS assay to identify small molecule agonists of the progesterone receptor (PR) signaling pathway - cell viability counter screen (AID 1346799; calls by dose curve; also: nearly all actives have a fitted effect of over 45% in size; also: potency is read from the fitted curve at half-maximal effect). The method, boiled down:
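Counter screen in the PR-UAS-bla HEK293T wells (2% charcoal-stripped FBS, 16 h compound exposure at 37 C) after the bla read. CellTiter-Glo added, 30 min at room temperature, luminescence read as cell viability.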

Assay [6] in a line: qHTS assay to identify small molecule antagonists of the TGF-beta/Smad signaling pathway - cell viability counter screen (AID 1346824). Also: nearly all actives have a fitted effect of over 50% in size. The method, boiled down: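 SBE-bla HEK 293T cells, incubated overnight, then compound plus 0.25 ng/mL TGF-beta1 (stock added) for 5 hr at 37 C. Viability was read in the same wells by CellTiter-Glo luminescence after 30 min at room temperature.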

A short description of assay [7]: qHTS assay to identify small molecule agonists of the TGF-beta/Smad signaling pathway - cell viability counter screen (AID 1346829). Also: nearly all actives have a fitted effect of over 45% in size. Also: potency is read from the fitted curve at half-maximal effect. The method, boiled down:
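Cytotoxicity counter screen: CellTiter-Glo luminescence (30 min, room temperature) measured in the SBE-bla HEK 293T reporter wells after 5 hr compound treatment at 37 C and the 2 hr substrate step.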

A short description of assay [8]: qHTS assay to identify small molecule agonists of the TGF-beta/Smad signaling pathway (AID 1346859; active = well fitted activation curve with a large enough effect in the signal ratio in the repeat runs, not every such curve was filed as active; the % refers to the signal ratio; also: series mostly up to about 77 µM). The method, boiled down: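 SBE-bla HEK293T cells plated overnight, then compound exposure for 5 h at 37 C. Beta-lactamase reporter read with LiveBLAzer B/G FRET substrate after 2 h at room temperature, fluorescence at 405 nm excitation, 460/530 nm emission.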
The target in assay [9] is Thyrotropin-releasing hormone receptor (Homo sapiens) (UniProt P34981). Nature of the assay: qHTS assay to identify small molecule antagonists of the thyrotropin-releasing hormone receptor (TRHR) signaling pathway (AID 1346877; active = well fitted inhibition curve with a large enough effect in the repeat runs, not every such curve was filed as active; also: series mostly up to about 51 µM). The method, boiled down: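 TRHR-expressing HEK293 cells were seeded, cultured 18 h at 37 °C, then loaded with calcium dye for 2 h. Compounds were pre-incubated 5 min at room temperature before 1 nM TRH (final) was added, and kinetic fluorescence was recorded for 3 min.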

Assay [10] has the same target. Put plainly: qHTS assay to identify small molecule agonists of the thyrotropin-releasing hormone receptor (TRHR) signaling pathway (AID 1346891; calls by dose curve; also: series mostly up to about 58 µM). The method, boiled down:
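HEK293 cells expressing TRHR plated 18 h at 37 C/5% CO2, calcium dye-loaded 2 h at 37 C, then compound added (agonist mode); kinetic calcium fluorescence read 3 min at 1 s intervals; 15 concentrations in triplicate.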

Several values for one entry are separate records, joined by “and”; a condition that tells them apart may be missing. Equal entries are not always repeated. Results filed as inconclusive are left out. Where a structure was tested more than once in an assay, its records may differ in their call. Activity calls are given as the source filed them. Unless noted, calls follow the shape of the dose curve; as a rule, active = well fitted curve in the direction sought with a large enough effect in the repeat runs; inconclusive = weak or mixed curves; inactive = no such curve, though single readings can be large; an effect the other way counts as inactive or inconclusive.

Sequence of Progesterone receptor (Homo sapiens) (P06401 whole entry, looked up): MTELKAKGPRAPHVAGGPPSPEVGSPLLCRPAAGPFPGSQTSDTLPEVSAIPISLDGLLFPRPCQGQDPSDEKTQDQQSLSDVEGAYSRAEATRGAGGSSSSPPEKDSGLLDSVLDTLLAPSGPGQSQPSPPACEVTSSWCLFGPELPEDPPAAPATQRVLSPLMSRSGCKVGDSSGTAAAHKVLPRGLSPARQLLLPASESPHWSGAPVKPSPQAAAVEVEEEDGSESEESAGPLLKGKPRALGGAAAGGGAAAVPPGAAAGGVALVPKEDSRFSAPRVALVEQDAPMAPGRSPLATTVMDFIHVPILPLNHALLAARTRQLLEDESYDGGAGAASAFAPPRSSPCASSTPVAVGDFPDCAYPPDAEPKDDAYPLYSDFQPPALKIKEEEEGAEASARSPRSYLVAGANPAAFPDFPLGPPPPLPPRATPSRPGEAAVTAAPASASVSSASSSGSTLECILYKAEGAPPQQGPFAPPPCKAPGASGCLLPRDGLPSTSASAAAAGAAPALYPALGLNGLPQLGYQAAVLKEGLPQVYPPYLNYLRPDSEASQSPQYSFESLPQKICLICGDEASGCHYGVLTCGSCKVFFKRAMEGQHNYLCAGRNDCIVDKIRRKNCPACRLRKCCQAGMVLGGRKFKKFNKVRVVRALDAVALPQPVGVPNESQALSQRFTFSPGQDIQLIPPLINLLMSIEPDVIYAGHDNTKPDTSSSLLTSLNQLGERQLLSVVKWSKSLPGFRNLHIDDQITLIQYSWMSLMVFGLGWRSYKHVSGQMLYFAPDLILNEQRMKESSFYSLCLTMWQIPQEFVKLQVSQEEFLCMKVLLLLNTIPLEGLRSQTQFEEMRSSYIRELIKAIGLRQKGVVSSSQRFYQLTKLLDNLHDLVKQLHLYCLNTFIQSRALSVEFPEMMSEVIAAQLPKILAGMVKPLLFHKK
Sequence of Thyrotropin-releasing hormone receptor (Homo sapiens) (P34981 whole entry, looked up): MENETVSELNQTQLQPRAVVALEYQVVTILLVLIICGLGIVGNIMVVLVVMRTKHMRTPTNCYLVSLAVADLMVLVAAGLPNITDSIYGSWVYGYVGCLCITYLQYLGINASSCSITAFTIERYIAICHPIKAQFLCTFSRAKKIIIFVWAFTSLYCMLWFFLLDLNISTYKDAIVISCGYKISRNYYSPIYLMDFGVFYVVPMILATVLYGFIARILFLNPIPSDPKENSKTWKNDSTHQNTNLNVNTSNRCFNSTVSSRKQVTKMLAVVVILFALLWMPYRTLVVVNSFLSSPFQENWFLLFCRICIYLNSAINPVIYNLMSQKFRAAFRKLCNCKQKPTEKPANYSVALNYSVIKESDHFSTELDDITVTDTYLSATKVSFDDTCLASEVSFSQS

As for `C=CC(=O)OCC(CC)(COC(=O)C=C)COC(=O)C=C`, the Potency was 70.4 µM (active) and 43.3 µM (active) in assay [1]; 25 µM (active) and 17.2 µM (active) in [3]; 56 µM (active) and 43.3 µM (active) in assay [4]; 70.4 µM (active) and 24.3 µM (active) in assay [5]. Moreover, the Potency entry in assay [2], in assay [6], in assay [7], in assay [8] and in assay [9] was “inactive” throughout. Also, in [10], the result was inactive.

For the molecule `CCOP(=O)(OCC)OCC`, the Potency result in assay [1], in [2], in assay [3], in [4], in assay [5] and in assay [6] was “inactive” in each case. Further, the Potency entry in assay [7], in assay [8] and in assay [9] was “inactive” each time. For the same molecule, in assay [10], the molecule was classed as inactive.

As for `ClCC(Cl)CCl`, the Potency result in assay [1], in assay [2], in assay [3], in assay [4], in assay [5] and in [6] was “inactive” throughout. For the same molecule, the Potency entry in assay [7], in assay [8] and in assay [9] was “inactive” in each case. Further, the call in [10] was inactive.

Consider `CS(=O)(=O)NC(=O)c1cc(Oc2ccc(C(F)(F)F)cc2Cl)ccc1[N+](=O)[O-]`, for which the Potency result in [1], in assay [2], in [3], in assay [4], in [5] and in [6] was “inactive” each time. Also, the Potency entry in assay [7] and in assay [8] was “inactive” each time.

Turning to `ClC(Cl)=C(Cl)C(Cl)=C(Cl)Cl`, the Potency entry in assay [1], in assay [2], in assay [3], in assay [4], in assay [5] and in [6] was “inactive” each time. Further, the Potency entry in assay [7], in assay [8] and in assay [9] was “inactive” in each case. The molecule was classed as inactive in [10].

`CCCCCCCCCCCCCl`: the Potency entry in assay [1], in assay [2], in assay [3], in assay [4], in assay [5] and in assay [6] was “inactive” throughout. Further, the Potency entry in assay [7], in assay [8] and in assay [9] was “inactive” throughout. In addition, the call in assay [10] was inactive.

With `CCCCOCC1CO1` (stereo not drawn), the Potency result in [1], in assay [2], in assay [3], in assay [4], in [5] and in [6] was “inactive” each time. Also, the Potency entry in [7], in assay [8] and in assay [9] was “inactive” each time. In assay [10], the outcome was inactive.

Turning to `CC(C)Nc1nc(Cl)nc(NC(C)C)n1`, the Potency entry in [1], in assay [2], in [3], in [4], in [5] and in [6] was “inactive” throughout. In addition, the Potency entry in assay [7], in assay [8] and in [9] was “inactive” in each case. The molecule was classed as inactive in assay [10].

For the molecule `CC(C)(c1ccccc1)c1ccc(O)cc1`, the Potency entry in assay [1], in assay [2], in assay [4], in assay [5], in assay [6] and in assay [7] was “inactive” throughout. Moreover, the Potency result in assay [8] and in assay [9] was “inactive” throughout. For the same molecule, the Potency in assay [3] was 7.63 µM (active) and 9.69 µM (active). Also, the result in assay [10] was inactive.

Consider `NN=C(N)N`, for which the Potency result in assay [1], in assay [2], in assay [3], in [4], in assay [5] and in [6] was “inactive” each time. In addition, the Potency entry in assay [7] and in [8] was “inactive” throughout.

Regarding `O=C1CCCO1`, the Potency entry in [1], in assay [2], in assay [3], in assay [4], in assay [5] and in assay [6] was “inactive” each time. For the same molecule, the Potency result in [7], in assay [8] and in assay [9] was “inactive” in each case. In assay [10], the molecule was classed as inactive.

For the molecule `O=NN(c1ccccc1)c1ccccc1`, the Potency entry in [1], in [2], in assay [3], in assay [4], in assay [5] and in assay [6] was “inactive” in each case. Moreover, the Potency result in assay [7], in assay [8] and in assay [9] was “inactive” each time. For the same molecule, the outcome in assay [10] was inactive.

With `CN(C)c1nc(=O)n(C2CCCCC2)c(=O)n1C`, the Potency entry in [1], in [2], in assay [3], in assay [5], in [6] and in assay [7] was “inactive” throughout. In addition, the Potency result in assay [8] and in assay [9] was “inactive” each time. Also, the molecule was classed as inactive in [10].

For the molecule `ClCc1ccccn1`, the Potency entry in assay [1], in assay [2], in assay [3], in assay [4], in assay [5] and in assay [6] was “inactive” in each case. The Potency result in [7], in [8] and in assay [9] was “inactive” each time. In assay [10], the call was inactive.

With `COC(=O)Nc1nc2ccccc2[nH]1`, the Potency entry in assay [1], in assay [2], in assay [3], in [4], in assay [5] and in [6] was “inactive” each time. In addition, the Potency entry in [7], in assay [8] and in [9] was “inactive” in each case. The result in [10] was inactive.

Regarding `CCOP(=O)(O)OCC` (tested in a mixture with another compound), the Potency entry in assay [1] is “inactive and 60.6 µM (active)”; in assay [3] it was “inactive and 60.6 µM (active)”; in assay [7], “inactive and 54.5 µM (active)”. For the same molecule, the Potency entry in assay [2], in [4], in [5] and in assay [8] was “inactive” throughout.

Turning to `N#CCCCCC#N`, the Potency entry in assay [1], in [2], in assay [3], in [5], in assay [6] and in assay [7] was “inactive” in each case. Also, the Potency entry in assay [8] and in assay [9] was “inactive” throughout. Further, the call in [10] was inactive.

As for `OCCOCCO`, the Potency entry in assay [1], in assay [2], in [3], in [5], in [6] and in assay [7] was “inactive” in each case. The Potency result in [8] was “inactive”.

Regarding `ClC(Cl)(Cl)Br`, the Potency result in assay [1], in assay [2], in assay [3], in assay [4], in assay [5] and in [6] was “inactive” each time. For the same molecule, the Potency result in [7], in [8] and in [9] was “inactive” each time. Besides, in assay [10], the outcome was inactive.

Turning to `Cc1ccc([N+](=O)[O-])cc1`, the Potency result in assay [1], in assay [2], in [3], in assay [4], in [5] and in assay [6] was “inactive” throughout. In addition, the Potency entry in [7], in [8] and in assay [9] was “inactive” each time. In [10], the molecule was classed as inactive.

For the molecule `O=[N+]([O-])/N=C1\NCCN1Cc1ccc(Cl)nc1`, the Potency result in [1], in assay [2], in assay [3], in assay [4], in [5] and in [6] was “inactive” in each case. In addition, the Potency entry in assay [7], in assay [8] and in [9] was “inactive” each time. Moreover, the result in [10] was inactive.

For `CC(C)(C#N)N=NC(C)(C)C#N`, the Potency result in assay [1], in [2], in assay [3], in assay [5], in [6] and in assay [7] was “inactive” throughout. Also, the Potency result in [8] and in [9] was “inactive” in each case. Further, the call in [10] was inactive.

Turning to `Oc1ccc(Cl)cc1Cc1ccccc1`, the Potency entry in [1], in [2], in assay [4], in assay [6], in assay [7] and in [8] was “inactive” throughout. Moreover, in [9], the Potency result is “inactive”. Further, the Potency in assay [3] was 7.7 µM (active) and 10.6 µM (active). Moreover, the molecule was called inactive in [10].

Regarding `[Cl-].[Cl-].[Cl-].[Fe+3]`, the Potency entry in assay [1], in assay [2], in [3], in [5], in [6] and in assay [7] was “inactive” in each case. Further, in assay [8], the Potency result is “inactive”.

(Values after PubChem BioAssay (Tox21).)
